For 108 sequences, z-score results are on record in PubChem BioAssay AID1508600 (Functional Genomics Laboratory (NCATS/FGL), 2020).

The whole screen tested about 53,000 sequences, of which about 3,700 (7%) were called active.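 How the source made its calls: active means gene knockdowns whose robust z-score for IL-1 alpha signal is at least 2 or at most -2, so actives lie on both sides; inactive means the rest.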 The sample as a whole holds a higher share of actives than the screen did.

This assay is described as follows: Components of the Cytosolic LPS Sensing Pathway: Gene Identification via Genome-wide siRNA Screen.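 Further: robust z of the log signal after scaling to non-targeting control siRNA wells of the plate.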 The conditions noted are these: RAW264.7 macrophages, IL-1a HTRF, actives lie on both sides, screened at 100 nM (by protocol), cells primed 5 h with Pam3CSK4 first. The procedure, abridged: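 RAW264.7 mouse macrophages reverse-transfected with single siRNAs (100 nM final) for 48h, primed with Pam3CSK4 for 5 hours, then transfected with LipidA for 24 hour. Supernatant IL-1a read by HTRF; values normalized to negative-control median, log-transformed robust z-scores.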
(In general: In TR-FRET formats the signal depends on donor and acceptor labels being close together.)
Consider GCCUCUGUCAAGUCUUGGATT against Ftl1, for which the z-score was -2.17 (active).

On to GGACCUAAGGGAUCUAUUGTT against Col5a3, for which the z-score is 0.000962 (inactive).

Turning to CUUGGUGGAUGAAAGAUUCTT against Tdpoz2, the z-score is -0.776 (inactive).

As for CCUGUUAUGACCGUUCAUGTT against Prpf4, the z-score was 0.551 (inactive).

Turning to GGGUGCUGUCAACAUAUGATT against Gabrq, the z-score was 0.67 (inactive).

As to GGCAAUUUGGAUACCAGGATT against Zfp24, the z-score is -0.563 (inactive).

With GGCCGUUCAUUUCCUCAUCTT against Galr2, the z-score was -0.359 (inactive).

With GGACGGUAGCCAUAUUAAUTT against Spink2, the z-score is -0.385 (inactive).

GGAGUCUUGCUCUAUAUAATT against Arpc5: the z-score was 1.26 (inactive).

For the sequence GCAUGGCUAUUUAACAUUCTT against Rpl7l1, the z-score was 0.171 (inactive).

As to CCUAAUCUAGAGCAACACATT against Ankrd34c, the z-score is -1.67 (inactive).

Take GGCCUAUAUUGAUGAUUUUTT against 4930503L19Rik: the z-score was 2.31 (active).

Take GGUCAUUGAAAACUGUGCGTT against Sardh: the z-score is -1.04 (inactive).

Regarding GGUGGUGGAGAAGAUAGGATT against Pax8, the z-score is -1.05 (inactive).

Turning to CCUAUCUUUUCCCUACAUGTT against Cyp4a31, the z-score was 2.01 (active).

Consider GCUAGGUAUACAGCCAAAGTT against Spryd4, for which the z-score was -0.699 (inactive).

On to CCAGAAGUUAGAACAGUUCTT against Rp9, for which the z-score is 1.49 (inactive).

As for GGUUGAUUCCAACGACAUCTT against Tinagl1, the z-score is -0.173 (inactive).

Consider GGAAGUCCUGGACAUUCAGTT against Nfkbie, for which the z-score was 5.66 (active).

Take GGAAUUCAAUGACGUGUACTT against Mapk14: the z-score is 0.493 (inactive).

Consider CGGUUUCUUACCAGCAAUUTT against Mgmt, for which the z-score is -0.237 (inactive).

Take GGCAGUAAAUAGUAAGAAATT against Ccr9: the z-score was -0.716 (inactive).

In the case of GGCAGUUUUGCAUGUGUGATT against Zfp654, the z-score was -2.23 (active).

In the case of GGAAGUAUUUGAUCAUGGATT against Smarca5, the z-score is -0.465 (inactive).

As for CGUGCUAGUGACCAUUUACTT against Limch1, the z-score was 0.625 (inactive).

As for GGCCAUCUCCUUCAACUAUTT against Ugt2a1, the z-score was 1.24 (inactive).

For CGAGCUUAUCAUCAGCGACTT against Polr2f, the z-score is -2.74 (active).

As to GCUCUAAACAUGAUUCAAGTT against Akap9, the z-score was 1.17 (inactive).

With GGCUAAUGCUCCUUCAUGUTT against Myo18a, the z-score is -0.439 (inactive).

Regarding CGAAUGCUUAUUUAGGUUGTT against Kpna4, the z-score was -0.387 (inactive).

With “GGGUUAGGCCAGUUCUGAUTT against Reg3d”, the z-score is -2.08 (active).

Turning to GGUGGAAUGAAAGAACAAGTT against Klhl13, the z-score was 1.74 (inactive).

For GGCACAUGGAAUCUUUGAGTT against Edc3, the z-score is -1.65 (inactive).

Take GGCUGAACUGAUCCUGUACTT against Kcnh3: the z-score is -2.22 (active).

As to GCAUCAUACUGACCUGAGATT against Gml2, the z-score was -1.25 (inactive).

GCUCGCUAAAGUGAUUAAATT against Gm5533: the z-score is 0.867 (inactive).

GCUAAGAAGAGGAUUCCAATT against Spag1: the z-score is -0.579 (inactive).

GGAUAGGAAGAAAAUGAAGTT against Slfn2: the z-score was -2.83 (active).

In the case of GCGUGUCCUAUAGCAUCUGTT against Cela1, the z-score is -0.106 (inactive).

Consider GGGUUUGACAGAGAGAAGATT against Atp5g2, for which the z-score is -0.581 (inactive).

As to CCACCAAGGAGACAUAGAUTT against Nans, the z-score was 2.85 (active).

For the sequence GCAUCACUGCCACAGUGCATT against Olfr159, the z-score is -0.133 (inactive).

GGACCUCAUCUACAGAAUGTT against Tssk1: the z-score was 0.878 (inactive).

As to GGCGAAAUGGUAAACCGAGTT against Adgrg2, the z-score is 0.0183 (inactive).

For the sequence CCAAUAACUUCGCUUAUAUTT against Ms4a2, the z-score was -0.389 (inactive).

On to GGAGGAACCUCAGAAACAGTT against Knstrn, for which the z-score is -2.19 (active).

With GCUACGAGAUUCUUGUUGCTT against Taar3, the z-score was -0.615 (inactive).

Turning to GGCCUCUUUUGGUAUUCCATT against Zfp42, the z-score is 0.946 (inactive).

In the case of GGUUCAACAAAACAGGCUUTT against Serpina1f, the z-score is -1.01 (inactive).

In the case of GCAAGAAAAGGUGCUAUCUTT against Med4, the z-score is -0.314 (inactive).

Take GGCUUUUCUAGUUCCUCAATT against Pdzd7: the z-score was -2.01 (active).

With GCUCUAUAGUGACCAAUGUTT against Gcgr, the z-score was -0.072 (inactive).

Consider GGAAAAGAUAGAGUUACUUTT against Lrif1, for which the z-score was 0.484 (inactive).

GGAGAAGAAACGGAAAUGATT against Jagn1: the z-score is -1.98 (inactive).

Consider GGAAGAAAACAGCGAUUUGTT against Ppp1r15a, for which the z-score is -0.447 (inactive).

Turning to GGUCUUUCCGGCAGUUCUUTT against Rxrg, the z-score was -2.27 (active).

Regarding GGAAAUAGAGGAAAGAGAATT against Rbm17, the z-score was -0.235 (inactive).

As for CGUUUGACACUUUUGCCUUTT against Mid1, the z-score is 1.09 (inactive).

As for GGAGAAGAGAAAGAUUCUUTT against Dhx9, the z-score was 0.724 (inactive).

Consider GGAUGACUGAAUGAUGGGATT against Tcl1b5, for which the z-score was -2.15 (active).

Turning to CCAAACUUACAAAUAUGCGTT against Sgpp1, the z-score is 1.35 (inactive).

As to GCUACUAUGUGCCCUGAUATT against Ms4a7, the z-score was -0.458 (inactive).

As to GGAUAUCACCCACAAUAAATT against Vps28, the z-score was -0.653 (inactive).

In the case of GCACGUGGAUCCUAACAAGTT against Exd1, the z-score is -1.84 (inactive).

Take GGAUAUCAAAGACAAAGCATT against Vps53: the z-score is -2.58 (active).

For the sequence CCUAAGCCCUCUAAGGCAATT against Pik3r2, the z-score was -0.753 (inactive).

As for GGUCCAGAAGCAGAUGCUUTT against Zdhhc15, the z-score was -0.174 (inactive).

For the sequence CCAGGAAUCAGUCUAUACUTT against Lrrc15, the z-score is 1.45 (inactive).

As for GGAAGAAGACAUGCUCACUTT against Pcdhb8, the z-score is 1.07 (inactive).

For GGUCUUUGAGUUAAACCAUTT against Cdc7, the z-score is -0.0476 (inactive).

For “GCCCAUUAAUGCGUAUUUUTT against Mettl2”, the z-score is 1.22 (inactive).

GGUCACCUUAUAAUUGCCCTT against Btd: the z-score is -2.83 (active).

GGUACAAGACUGUCAUGUGTT against Mrpl3: the z-score was 0.356 (inactive).

On to CCAAGUGACUUUAAGGAUGTT against Pcolce, for which the z-score is 0.759 (inactive).

For the sequence CGACAAGCUGUACCUCUACTT against Rfx5, the z-score is 3.41 (active).

In the case of GCAACAAAUCAGAUUUGACTT against Dhdh, the z-score is 0.246 (inactive).

Consider GGUGGUUUUCAUGUUUCCCTT against Olfr574, for which the z-score was -1.48 (inactive).

GGGCACCUAUUCAGAUACCTT against Map2: the z-score is 0.685 (inactive).

Take GGUCGCUAUUAAGAUCAUUTT against Mark4: the z-score is 0.491 (inactive).

Regarding GGAUACCCUGGAGUUUAUATT against Prss42, the z-score is 0.941 (inactive).

Regarding CCAGACCAUUAACUUGAUUTT against Lsm8, the z-score was -0.739 (inactive).

Take GGUCACAGUUGGCAAAGAUTT against Myh11: the z-score is -0.521 (inactive).

In the case of GGAUCUACGCAAGCAAGCATT against Oxnad1, the z-score is 2.12 (active).

CCAGGUUGAUGAUUUCAACTT against Tbcc: the z-score is -1.43 (inactive).

Turning to GGAACUUCUCAAAAGGCUGTT against Tspoap1, the z-score is -0.0418 (inactive).

For the sequence GCAGGUCUUACCAGAUCGATT against Thap3, the z-score is -0.765 (inactive).

As for GGUUGAAGUCACAAAAGAATT against Prkg1, the z-score is -0.619 (inactive).

On to GGCUGAGAAUGCAAGAAUGTT against Krt32, for which the z-score is -0.446 (inactive).

“GGGCUUCUUCUGCUAUGACTT against Plppr2”: the z-score is -2.2 (active).

Take GGGAAGUCUACAUAAAUCCTT against Gpr176: the z-score was -0.544 (inactive).

Regarding GGACAACCACUUUAAGCUUTT against Tars2, the z-score was 1.04 (inactive).

Turning to GGAGUUCCAGCAGCUCUAUTT against Vsnl1, the z-score is 0.741 (inactive).

On to GGCCAUUUGUUAGGACCUGTT against Prmt6, for which the z-score was 0.205 (inactive).

On to GGGCUAUCUAUCAUAGUUUTT against Scp2, for which the z-score is 1.17 (inactive).

For the sequence GGAAGGUUUGUUGUUUUGUTT against Apon, the z-score is -1.58 (inactive).

Consider GGUCCUCCAGUUAAUGUCATT against Glra3, for which the z-score was -0.916 (inactive).

As to GCCUCAUUAUGAGUUGGCATT against Olfr1419, the z-score was -2.51 (active).

Take GGCAUCCAUCAACAACAGGTT against Ahsa1: the z-score was -0.925 (inactive).

Take GCAGUGAGACUUUUAAUAGTT against Snx17: the z-score was 0.284 (inactive).

As for GGGCUUAUUCUCAGUUCUGTT against Slc17a1, the z-score is -0.395 (inactive).

For CGAGAGUAGCUUGUUGCUGTT against Rhobtb3, the z-score is 0.359 (inactive).

Regarding GGUUAAGUUACUAACCCAGTT against 4931406C07Rik, the z-score is 1.01 (inactive).

Take GGAGUCCUAGAACACACAGTT against Snap29: the z-score is -1.79 (inactive).

For CGGAAUAUAGAAUGAAACCTT against Cd200r3, the z-score is 0.731 (inactive).

On to GCAACUCAGCUGUUGUGAGTT against Ifitm2, for which the z-score is 2.99 (active).

On to GGGCAAUGUUUGUCACUAATT against Akr1b10, for which the z-score is 1.55 (inactive).

With GGACUGGUUCUUCAGAUCCTT against Depp1, the z-score was 3.31 (active).

In the case of GCUCACUUGAUUCUGGUAATT against Ifnz, the z-score is 0.416 (inactive).
